High-throughput results as filed in PubChem BioAssay.
Hits are enriched below; roughly 9.1% of the tested compounds scored in any of these assays.
D1 mod: D1 CRE-luciferase signal change, two-sided – cell-based, HEK293 D1, dopamine EC30, D1 allosteric modulator project, primary screen | 5.9% of 58,000 active | D(1A) dopamine receptor (Homo sapiens), P21728 | B-score at 10 µM | dopamine EC30 potentiation; actives deviate in either direction;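 active = luminescence count or its row- and column-corrected plate score outside the 99.7% band of the plate's sample wells, on either side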
Target sequence (P21728 whole entry, looked up): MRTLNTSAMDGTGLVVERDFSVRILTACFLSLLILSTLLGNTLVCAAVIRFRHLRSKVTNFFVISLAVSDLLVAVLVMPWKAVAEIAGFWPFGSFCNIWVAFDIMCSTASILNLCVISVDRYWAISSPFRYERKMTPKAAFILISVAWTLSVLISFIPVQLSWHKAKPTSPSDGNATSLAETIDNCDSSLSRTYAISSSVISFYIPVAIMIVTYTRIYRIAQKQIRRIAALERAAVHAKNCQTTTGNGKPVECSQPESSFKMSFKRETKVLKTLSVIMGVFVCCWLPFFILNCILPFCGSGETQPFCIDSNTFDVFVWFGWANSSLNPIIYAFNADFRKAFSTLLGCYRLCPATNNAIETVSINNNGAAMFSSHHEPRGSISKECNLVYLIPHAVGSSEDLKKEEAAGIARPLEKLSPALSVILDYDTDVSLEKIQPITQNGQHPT
M1 antagonist: antagonists of rat M1 muscarinic receptor; 3.4% of 64,000 active; CHO-M1 cells, Fluo-4 calcium, ACh EC80 antagonist mode; stronger effect = lower value; AID 628, 2007; Muscarinic acetylcholine receptor M1 (Rattus norvegicus), P08482; B-score at 10 µM;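 active = calcium fluorescence response, raw or row-and-column corrected B-score, differing from the plate sample mean either way at a set confidence level, mostly lower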
mHtt clearance: clearance of mutant huntingtin inclusions, primary screen, imaging, HeLa Exon1htt(103Q)mCFP, confocal imaging; aggregate imaging; zero = plate's median compound well; inhibition, % at 1.5 µM; 0.42% of 47,000 active;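 active = inhibition of aggregate fluorescence above about 70%, also judged a hit by eye on the cell image, limit read from the data, passing the limit was not always enough; inconclusive = no rule stated for this call; inactive = not judged a hit on image review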;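 also: cells exposed to compound for three days before fixation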
M1 ag: M1 muscarinic receptor agonists, primary screen, CHO-M1 cells, Fluo-4 calcium, agonist mode | Muscarinic acetylcholine receptor M1 | Fluo-4 calcium fluorescence; stronger effect = higher value | B-score at 10 µM | 3% of 64,000 active | AID 626, 2007;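 active = fluorescence rise, raw or as B-score row- and column-corrected plate score, outside the 99.7% band of its plate's samples, either direction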
M1 agonist conf: rat M1 muscarinic receptor agonists, confirmation, CHO-M1 cells, Fluo-4 calcium, duplicate retest | fluorescence change (max-min) at 10 µM | shares compounds with M1 ag | 19% of 1,700 active | Fluo-4 calcium fluorescence, agonist mode; actives lie on both sides;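 active = fluorescence change differs from the solvent-only DMSO control mean at a set confidence level in both duplicate runs; inconclusive = differs from solvent-only control mean in just one of two runs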;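 also: an EC20 dose of acetylcholine follows compound addition during the same imaging run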
M4 ag counter: agonist activity at rat M4 receptor, confirmation, counter-screen for M1 allosteric modulator project, cell-based, agonist mode; shares compounds with M1 ag; CHO M4/Gqi5 cells, Fluo-4 calcium fluorescence; actives lie on both sides; fluorescence change (max-min) at 10 µM; 9% of 1,700 active; AID 1741, 2009;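 active = fluorescence change differing from the plate's solvent-only control wells at 99.7% confidence in both duplicates, whether higher or lower; inconclusive = differs from solvent controls in only one of two duplicates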
D1 PAM confirm: D1 receptor positive allosteric modulators, retest, confirmation, cell-based, HEK293 D1, CRE-luciferase, duplicate; shares compounds with D1 mod; dopamine EC30 potentiation; stronger effect = higher value; luminescence at 10 µM; 88% of 2,200 active; AID 642, 2007;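 active = luminescence in either of two replicates above the same-plate mean plus 3 SD of the low-dose dopamine control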
D1 ag no DA: D1 receptor agonism without dopamine, confirmation, mechanism study for D1 allosteric modulator project, cell-based, HEK293 D1, CRE-luciferase, secondary assay 1; 0.8% of 1,900 active; luminescence, no dopamine; stronger effect = higher value; luminescence at 10 µM; shares compounds with D1 mod; in the data active = luminescence above about 3900
Isoprot counter: isoproterenol response counter-screen activity for D1 modulators; shares compounds with D1 mod; HEK293 D1 CRE-luciferase, isoproterenol EC30 counter-screen; stronger effect = higher value; luminescence at 10 µM; 63% of 2,200 active; AID 647;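 active = luminescence in either replicate above plate mean of wells with a partly effective reference agonist dose plus 3 SD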;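 also: isoproterenol raises cAMP through native beta-adrenoceptor Gs so signal bypasses D1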
Numbers stand for hits; n = inactive; u = inconclusive; x = not tested or not shown.

SMILES	D1 mod	M1 antagonist	mHtt clearance	M1 ag	M1 agonist conf	M4 ag counter	D1 PAM confirm	D1 ag no DA	Isoprot counter
O=C1CCC([N+](=O)[O-])C(c2ccc(Cl)cc2Cl)N1 (configuration not stated)	x	x	n	x	x	x	x	x	x
CC(=O)Nc1nc2n(n1)C(c1ccccc1)C=C(c1ccccc1)N2 (configuration not stated)	3.4	n	n	20	132	n	6792	n	n
c1ccc(-c2nc3cnccn3c2Nc2ccc3c(c2)OCCO3)cc1	n	n	n	n	x	x	x	x	x
O=C(O)Cn1c(CC(=O)N2CCCC2)nc2ccccc21	n	n	n	n	x	x	x	x	x
O=C(Oc1ccccc1Cl)c1ccc(-n2cncn2)nc1	x	x	n	x	x	x	x	x	x
Cc1cc(C)n(-c2nc3ccccc3nc2N2CCN(S(=O)(=O)c3ccc(F)c(C)c3)CC2)n1	n	n	n	n	x	x	x	x	x
COC(=O)c1cccc(S(=O)(=O)N2CCC(NC(=O)NC34CC5CC(CC(C5)C3)C4)CC2)c1	4.6	n	n	3.8	u	n	11624	n	n
CCOc1nc(NCCc2ccc(OC)c(OC)c2)nc(NC(C)(C)CO)n1	3.2	n	x	2.1	u	n	9808	n	n
Cc1cc2n(n1)C(c1ccccc1Cl)Nc1ccccc1-2 (configuration not stated)	14	n	x	2.5	n	n	16788	n	3152
Cc1nn(CCCC(=O)N2CCc3ccccc3C2)c(=O)c2cc3sccc3n12	n	n	x	n	x	x	x	x	x
CCOC(=O)C1CCCN(C(=O)c2cc3nc(-c4cccc(OC)c4)cc(C(F)(F)F)n3n2)C1 (configuration not stated)	11	n	x	3.7	n	n	14152	n	5168
CCC(Oc1nc2ccccc2nc1-c1ccccc1NC(C)=O)C(=O)c1ccccc1 (configuration not stated)	x	x	n	x	x	x	x	x	x
CCOC(=O)c1c(C)oc2c1c(C=NCc1ccccn1)c(O)c1ccccc12	4.2	n	x	7.1	n	n	12568	n	n
CCN1CCN(C(c2cccs2)C(C)NC(=O)CC(C)C)CC1 (configuration not stated)	4.7	n	x	-2.7	u	n	n	n	n
O=C(Nc1nc2n(n1)C(c1ccccc1)C=C(c1ccccc1)N2)c1ccco1 (configuration not stated)	2.9	n	n	19	n	n	11140	n	3016
O=C(Nc1cccnc1)C1CCCN(S(=O)(=O)c2cccc3nsnc23)C1 (configuration not stated)	n	n	x	n	x	x	x	x	x
CCc1cccc(NC(=O)CN(c2ccc(OC)cc2)S(=O)(=O)c2c(C)n[nH]c2C)c1	x	n	x	n	x	x	x	x	x
CCCN1CCN(C(=O)Cn2cccc2C(=O)c2ccccc2)CC1	n	n	n	n	x	x	x	x	x
O=C1c2ccccc2-c2onc3ccc(NCCCn4ccnc4)c1c23	3.9	-11	x	97	n	n	11264	n	n
CCc1ccc(S(=O)(=O)NCCc2cn3ccsc3n2)s1	n	n	n	n	x	x	x	x	x
CC1Cc2ccccc2N1C(=O)c1ccc2snnc2c1 (configuration not stated)	15	n	x	7.5	n	u	13280	n	3936
Cc1nn(-c2ccc(Cl)cc2)c2[nH]c(=O)c(CNCc3ccc4c(c3)OCO4)cc12	n	n	n	n	x	x	x	x	x
CCOC(=O)N1CCC(NC(=O)c2cccc3c2C(=O)N(c2ccc(OC)cc2)C3)CC1	5.2	n	n	2.5	u	n	10556	n	3540
O=C1C2ON(c3ccc(Cl)cc3)C(c3ccco3)C2C(=O)N1c1ccccc1 (configuration not stated)	n	n	n	n	x	x	x	x	x
CCOc1ccc(-c2noc(COC)n2)cc1OC	3.4	n	n	3.2	n	n	8824	n	n
SMILES	D1 mod	M1 antagonist	mHtt clearance	M1 ag	M1 agonist conf	M4 ag counter	D1 PAM confirm	D1 ag no DA	Isoprot counter
O=C(CCn1nnc2ccccc21)Nc1nnc(-c2ccccc2F)s1	x	n	n	n	x	x	x	x	x
CC(=O)N(CN1C(=O)c2ccccc2C1=O)c1ccccc1	n	n	x	n	x	x	x	x	x
Cc1nc(NC(=O)CSc2nc3cccnc3n2C2CCCCC2)sc1C	n	n	n	n	x	x	x	x	x
CCOC(=O)C1CCCN(C(=O)c2cc(Nc3ccc(OC)c(OC)c3)nc3ccccc23)C1 (configuration not stated)	4	n	n	8.3	n	u	12712	n	4088
Cc1sc(NC(=O)CSc2nnc(COc3ccccc3)n2C)c(C#N)c1C	6.8	n	n	2.4	u	n	n	n	n
CCOC(=O)C1CCCN(C(=O)c2cc(Cl)ccc2Cl)C1 (configuration not stated)	4.2	n	n	5.5	n	-76	5420	n	n
N#CC1=C(N)OC2=C(C(=O)CCC2)C1c1ccncc1 (configuration not stated)	n	n	n	n	x	x	x	x	x
COc1cc2c(cc1OC)-c1cc(OCCN3CCOCC3)nc(=O)n1CC2	n	n	n	n	x	x	x	x	x
CCOC(=O)c1cc2c(=O)n3ccccc3nc2n(C(C)C)c1=NC(=O)c1ccncc1	5.7	n	n	2.5	u	n	16620	n	4096
COc1ccc(CN2C(=O)c3cccnc3C2Nc2cc(Cl)ccc2OC)cc1 (configuration not stated)	12	n	x	4.8	n	n	26704	n	6624
CC(C)(C)n1nnnc1C(c1cccs1)N1CCCc2ccccc21 (configuration not stated)	n	n	n	n	x	x	x	x	x
CCN(CC)c1ccc2c(c1)OC(N)=C(C#N)C2c1cccnc1 (configuration not stated)	9.3	-4.6	x	18	681	652	13200	n	5488
COc1ccc(C(=O)CSc2nc(SC)ns2)cc1OC	8.4	n	n	-2.8	n	n	17700	n	4392
O=CN1Cc2[nH]c3ccccc3c2N(c2ccc(Cl)cc2)C1=O	9	n	n	4.8	n	n	10080	n	n
